Bioassay records deposited in PubChem by National Center for Advancing Translational Sciences (NCATS).
MCF10A rerep: DNA re-replication induction in MCF 10a cells. MCF 10A DNA re-replication, Hoechst nuclear intensity, 48 h. Potency, µM (series often up to 46.1 µM), for the others: at the highest dose activity, positive = re-replication, most hits filed as activators. hit rate 2.9% among 350,000; also: % of control where 0% means no effect; nearly all actives have a fitted effect of over 50% in size
SW480 rereplic: DNA re-replication induction in SW480 cells | SW480 DNA re-replication, Hoechst DNA content imaging, 48 h | Potency, µM (top dose mostly 46.1 µM), without a hit: at the highest dose re-replication activation, hits mostly activators | hit rate 1.8% among 340,000 | AID 624297; also: % of control where 0% means no effect; nearly all actives have a fitted effect of over 55% in size
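Treated cells incubate 48 hr (37 C, 5% CO2), are stained 40 min with Hoechst, and nuclear fluorescence is enumerated; a rise in nuclei with high DNA signal marks re-replication.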
KB-V1 MDR tox: KB-V1 MDR subline cytotoxicity | KB-V1 MDR cells viability, CellTiter-Glo, 72 h | Potency, µM (titrated, usually from 46.1 µM), usual class: cytotoxic | hit rate 3.4% among 400,000; also: % is scaled to controls: 0 for no effect and ±100 for the full control effect; nearly all actives have a fitted effect of over 60% in size
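qHTS viability screen in drug-selected KB-V1 MDR cells: 72 h compound treatment at 37 degrees C, ATP luminescence end point.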
HT1080 IDH1KD tx: HT-1080 IDH1 knockdown cell toxicity (counter line). AID 686971. hit rate 2% among 360,000. HT-1080 IDH1 knockdown viability, ATP luminescence, 48 h. Potency, µM (top dose mostly 46.1 µM), inactives show at the top dose activity, negative = toxicity, actives largely listed as cytotoxic;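 also: 0% = DMSO wells and -100% = cell-free medium wells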
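In this qHTS, HT-1080 cells depleted of IDH1 are exposed for 48 h at 37 °C to compound titrations. Toxicity is scored from CellTiter-Glo luminescence, with DMSO as full viability and medium alone as none.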
KB-3-1 tox: KB-3-1 parental cell cytotoxicity; hit rate 1.4% among 400,000; Potency, µM (doses to about 46.1 µM), usual class: cytotoxic; KB-3-1 viability, CellTiter-Glo ATP luminescence, 72 h; also: % is scaled to controls: 0 for no effect and ±100 for the full control effect; nearly all actives have a fitted effect of over 60% in size
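72 h, 37 °C compound treatment of KB-3-1 parental cells; CellTiter-Glo added, 10 min, luminescence read. Data corrected against DMSO-only plates and normalized before curve fitting.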
HT1080NT lethal: kills 2HG-producing HT-1080-NT fibrosarcoma cells; HT-1080-NT fibrosarcoma viability, CellTiter-Glo ATP luminescence, 48 h; Potency, µM (titrated, usually from 46.1 µM), for inactives: at the highest dose activity, negative = less viability, actives largely listed as cytotoxic; hit rate 1.6% among 360,000;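 also: NT is the 2HG producing partner of a matched IDH1 knockdown line; 0% = DMSO-treated cells and -100% = media-only wells without cells; nearly all actives have a fitted effect of over 55% in size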
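A 48-hour cytotoxicity screen used HT-1080-NT cells plated 2 hours before compound delivery. ATP-based CellTiter-Glo luminescence measured viability, normalized to DMSO and no-cell controls.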
Starred values were filed as active, the others as inactive; i = inactive; ? = inconclusive; · = no result given; [ ] = remark or other dose. Only some compounds are listed: those with a hit (about 8% of all), similar ones and a draw of the others. Calls follow the shape of the dose curve; as a rule, active = well fitted curve in the direction sought with a large enough effect; inconclusive = small, poorly fitted or top-dose-only effect, or another doubt; inactive = no such curve, though single readings can be large; an effect the other way counts as inactive or inconclusive. Potency is read from the fitted curve at half-maximal effect.

SMILES	MCF10A rerep	SW480 rereplic	KB-V1 MDR tox	HT1080 IDH1KD tx	KB-3-1 tox	HT1080NT lethal
COc1ccccc1NC(=O)COc1ccc(/C=N/NC(=O)CSCc2cc(C)cc(C)c2)cc1	18µM*	-3%	i	?	i	?
Cn1nc(-c2ccccc2)c(CSc2ccccc2)c1Cl	13µM*	?	i	0%	i	-5%
CCCCNc1c(-c2ccc(-c3ccc(OC)cc3)c(OC)c2)nc2ccccn12	21µM*	?	?	-25%	?	-11%
COc1ccc(-c2nc3c4c(ncn3n2)-c2ccccc2CC42CCCC2)cc1	9%	-1%	i	12%	i	?
CCCCCCCCN1C(=O)[C@H](CC(=O)NCCc2ccccc2OC)C[C@@]2(C(=O)OCC)CCCC=C12	·	·	21µM*	?	i	?
O=c1c2cn[nH]c2nc(SCc2cccc(Br)c2)n1-c1ccc(Cl)cc1	·	·	i	·	i	·
Cc1ccc(S(=O)(=O)N(CC(=O)NC2CCCC2)c2cccc(C)c2)cc1	-6%	-4%	4.1µM*	7%	i	10%
O=C(c1ccc(CS(=O)c2ccccc2Cl)o1)N1CCOCC1 (stereo not drawn)	-3%	-10%	i	11%	i	-3%
O/N=C/c1ccccc1OCc1ccc(Cl)cc1	?	10%	i	?	i	-21%
CC(C)(C)CN1CCN(Cc2cc3ccccc3[nH]2)CC1CCO (stereo not drawn)	0.65µM*	?	i	-3%	?	-5%
CCCCN(C=O)c1c(CC)nc2ccc(C(=O)Nc3cc(-c4ccccc4)ccc3OC)cn12	·	·	23µM*	?	?	?
Cc1ccc2cc(CN(c3ccccc3C)S(=O)(=O)c3ccccc3)c(=O)[nH]c2c1	?	21µM*	?	-5%	?	-3%
Cc1ccc(-c2csc3nc(-c4ccncc4)[nH]c(=O)c23)cc1	18µM*	5.2µM*	i	-9%	?	-13%
COc1ccc(Br)cc1CNC(=O)c1nn(-c2ccc(C)cc2)c(=O)c2c1c1ccccc1n2C	·	·	i	·	i	·
CN1C(=O)C(O)(CC(=O)c2ccccc2O)c2cc(Br)ccc21 (stereo not drawn)	?	?	?	0%	?	16µM*
Cc1sc2nc(SCc3nnc(-c4cccs4)o3)n(C3CCCC3)c(=O)c2c1C	?	15%	21µM*	-3%	i	0%
O=[N+]([O-])c1ccc(NNC(=S)Nc2ccccc2)cc1	29%	-4%[9.22 µM]	?	?	?	20µM*
COc1ccc(C(CNC(=O)c2cccc(Br)c2)N2CCCC2)cc1 (stereo not drawn)	?	?	?	-1%	i	3%
CCn1c(SC)nc2cc(S(=O)(=O)N3CCCCC3)ccc21	1%	29%	i	?	21µM*	-9%
CC1CCN(c2ccc(-c3cccc(NS(=O)(=O)c4cccs4)c3)nn2)CC1	·	·	i	·	i	·
CC(C)c1ccc(NC(=O)[C@H](NC(=O)[C@@H]2Cc3ccccc3CN2)c2ccccc2)cc1	21µM*	?	i	?	i	?
Cc1ccc(C(=O)CSc2nc(C)cc(C)c2C(N)=O)cc1	154%	-27%	16µM*	?	i	?
CC(C)N=c1c([N+](=O)[O-])nn(C)n1O	0.73µM*	?	i	-3%	i	-1%
COC(=O)/C(=C\Nc1ccc(Cl)cc1Cl)NC(=O)c1ccc(OC)cc1	18µM*	6.5µM*	4.1µM*	1.6µM*	5.8µM*	3.3µM*
Cc1cc(C)nc(N2CCCC(C(=O)Nc3ccc4c(c3)OCCO4)C2)n1 (stereo not drawn)	7%	0%	7.3µM*	?	i	?
SMILES	MCF10A rerep	SW480 rereplic	KB-V1 MDR tox	HT1080 IDH1KD tx	KB-3-1 tox	HT1080NT lethal
COC(=O)CCC(=O)Nc1sc(C)c(C)c1C(N)=O	-1%	-5%	?	21%	i	26%
CN(C)c1ccc(C=O)c(O)c1	·	·	i	·	i	·
COc1cc(-c2cc(NC=O)c3ncc(-c4ccc(C(C)=O)cc4)n3c2)ccc1O	·	·	i	18µM*	?	?
CC(C)CC(C(=O)NC(C)(C)C)N(CC1CCCO1)C(=O)c1snc(C(N)=O)c1N (stereo not drawn)	-2%	-8%	i	-10%	i	7%
CC(C)c1ccc2oc(-c3cc(N)ccc3O)nc2c1	29%	6%	18µM*	-20%	i	-10%
O=C1Nc2ccc(Br)cc2C1(O)c1ccccc1 (stereo not drawn)	-13%	10%	i	6%	i	-5%
Cc1ccc(Nc2nc(-c3ccncc3)nc3ccccc23)cc1	9.2µM*	55%	i	1%	i	-10%
CN(CC(=O)Nc1cccc(S(=O)(=O)N2CCCC2)c1)CC(=O)Nc1ccc(F)c(F)c1F	0%	2%	21µM*	2%	i	-13%
COc1cc(/C=C2\CCC/C(=C\c3ccc(O)c(OC)c3)C2=O)ccc1O	4.1µM*	?	?	5.8µM*	?	18µM*
O=S(=O)(c1ccccc1F)N1CCN(Cc2cc3c(cc2Br)OCCO3)CC1	?	-6%	21µM*	2%	i	7%
CNCc1sccc1C	-1%	-7%	i	18%	i	?
O=C(CSc1nc2ccccc2s1)N1CCCCC1	-8%	13%	i	17%	i	-12%
CC(C)(C)c1ccc(C2=CC(c3ccccc3F)n3ncnc3N2)cc1 (stereo not drawn)	-1%	-6%	i	0%	?	-2%
CCOC(=O)c1c(C)n(C)c2cc(OCCN(CC)CC)ccc12	28%	0%	?	3%[9.24 µM]	i	-24%
Cc1ccccc1C(=O)Nc1sc(C)c(C)c1C(=O)c1ccccc1	22%	6%	7.3µM*	5%	i	13%
O=C1Nc2ccc(Br)cc2C12NNc1ccccc1O2 (stereo not drawn)	23µM*	3%	i	?	?	-27%
CCOC(=O)C1=C(c2ccccc2)NC(=O)NC1c1cc(Cl)c(O)c(OC)c1 (stereo not drawn)	-4%	-11%	i	-12%	i	-21%
O=C1CCCC(O)=C1C=NCc1ccccc1	-9%	-3%	i	-13%	?	-6%
